Only a selection was taken, and hits are over-represented in it overall.
BLM inh-1: qHTS Assay for Inhibitors of Bloom's syndrome helicase (BLM) | recombinant BLM DNA unwinding, fluorescence dequenching | Potency, µM (series often up to 56.1 µM), inactives show at the top dose activity change, negative = inhibition, usual class: inhibitors | actives 0.2% (n = 350,000);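 also: plate controls were vehicle for no effect and no enzyme for full effect; nearly all actives have a fitted effect of over 35% in size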
APE1 inh-1: qHTS Assay for Inhibitors of the Human Apurinic/apyrimidinic Endonuclease 1 (APE1); recombinant APE1, TAMRA/BHQ-2 abasic DNA cleavage fluorescence; Potency, µM (doses to about 65.8 µM), for the others: at the top dose activity change, negative = inhibition, most hits filed as inhibitors; actives 0.35% (n = 350,000); AID 2517, 2012;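 also: plate controls were vehicle for no effect and reference inhibitor for full effect; nearly all actives have a fitted effect of over 55% in size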
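Endonuclease cleavage of a quenched abasic-site DNA duplex (50 nM) by APE1 (0.75 nM) was tracked by TAMRA dequenching. Compounds were preincubated with enzyme 15 min at room temperature; data normalized to buffer-only and DMSO wells plus NSC13755 control.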
PKM2 activator: qHTS Assay for Activators of Human Muscle isoform 2 Pyruvate Kinase; Pyruvate kinase PKM (Homo sapiens), P14618; purified PKM2, Kinase-Glo ATP luminescence, activation; response scale: 0% is enzyme alone, no compound; Potency, µM (series often up to 57.5 µM), for inactives: at the top dose activation, actives largely listed as activators; actives 0.34% (n = 260,000); also: nearly all actives have a fitted effect of over 55% in size
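Purified hPK-M2 (>95%) run at intermediate activity with 0.1 mM ADP and 0.5 mM PEP in 50 mM imidazole pH 7.2, KCl, MgCl2; 1 h room temperature. ATP formed read by Kinase-Glo luminescence; normalized to uninhibited and no-enzyme controls.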
KDM4E inh: qHTS Assay for Inhibitors of Human Jumonji Domain Containing 2E (JMJD2E). Lysine-specific demethylase 4E (Homo sapiens), B2RXH2. JMJD2E catalytic domain, FDH-coupled NADH fluorescence (FDH is formaldehyde dehydrogenase). Potency, µM (titrated, usually from 57.1 µM), inactives show at the top dose activity change, negative = inhibition, most hits filed as inhibitors. actives 1.6% (n = 230,000). AID 2147, 2009; active = well fitted inhibition curve with a large enough effect, not every such curve was filed as active; inconclusive = small, poorly fitted or top-dose-only effect, or another doubt; inactive = no such curve, though single readings can be large or run the other way;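 also: 0% = wells with enzyme and -100% = buffer wells without enzyme; nearly all actives have a fitted effect of over 50% in size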
RECQ1 inh-1: qHTS Assay for Inhibitors of RecQ-Like Dna Helicase 1 (RECQ1); ATP-dependent DNA helicase Q1 (Homo sapiens), P46063; actives 0.54% (n = 240,000); Potency, µM (doses to about 57.3 µM), inactives show at the top dose activity, negative = inhibition, most hits filed as inhibitors; RECQ1 DNA unwinding, red fluorescence kinetic read;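 also: plate controls were vehicle for no effect and no enzyme for full effect; nearly all actives have a fitted effect of over 30% in size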
Target sequence (P46063 whole entry, looked up): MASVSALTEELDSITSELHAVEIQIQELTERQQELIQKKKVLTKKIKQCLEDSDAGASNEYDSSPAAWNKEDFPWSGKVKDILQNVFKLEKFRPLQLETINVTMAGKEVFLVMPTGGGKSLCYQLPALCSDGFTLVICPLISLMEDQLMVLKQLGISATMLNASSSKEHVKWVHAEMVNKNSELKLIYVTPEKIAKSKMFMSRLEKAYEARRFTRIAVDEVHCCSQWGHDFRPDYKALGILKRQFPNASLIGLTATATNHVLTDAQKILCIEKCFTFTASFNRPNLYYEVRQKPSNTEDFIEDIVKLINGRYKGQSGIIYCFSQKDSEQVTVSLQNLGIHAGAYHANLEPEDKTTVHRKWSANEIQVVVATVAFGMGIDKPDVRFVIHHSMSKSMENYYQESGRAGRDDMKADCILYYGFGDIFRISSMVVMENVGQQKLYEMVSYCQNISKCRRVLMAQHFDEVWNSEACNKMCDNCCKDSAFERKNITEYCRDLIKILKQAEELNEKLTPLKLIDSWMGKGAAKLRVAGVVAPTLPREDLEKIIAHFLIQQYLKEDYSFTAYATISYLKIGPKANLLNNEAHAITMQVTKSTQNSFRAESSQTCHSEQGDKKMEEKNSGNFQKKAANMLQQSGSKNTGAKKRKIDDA
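50 nM RECQ1T1 preincubated 15 min with compound in Tris pH 8.0 buffer with MgCl2, DTT, Tween-20 and 2.5 ug/ml poly(dI-dC); started with 200 nM TAMRA/BHQ-2 forked duplex and 2 mM ATP. Unwinding read as fluorescence (525/598 nm), two reads 2 h apart.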
DNA dye displace: Counterscreen for APE1 Inhibitors: Fluorescent Dye Displacement Assay. shares compounds with APE1 inh-1. actives 7% (n = 480). AID 2564, 2010. DNA fluorescent dye displacement counterscreen, fluorescence. Potency, µM (doses to about 28.5 µM), for the others: at the highest dose activity change, negative = inhibition, usual class: inhibitors;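 also: loss of thiazole orange fluorescence as the dye is displaced from duplex DNA; 0% = ThO with dsDNA and no compound and -100% = ThO without dsDNA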
Endo IV inh: Counterscreen for APE1 Inhibitors: qHTS Assay for Inhibitors of Endonuclease IV; E. coli Endo IV, fluorogenic AP-site DNA cleavage; shares compounds with APE1 inh-1; Potency, µM (series often up to 27.1 µM), for the others: top-dose activity change, negative = inhibition, actives largely listed as inhibitors; AID 2565, 2010; actives 4% (n = 560);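 also: plate controls were uninhibited enzyme wells for no effect and no enzyme buffer wells for full effect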
APE1 inh-2: Confirmation qHTS Assay for Inhibitors of the Human Apurinic/apyrimidinic Endonuclease 1 (APE1); shares compounds with APE1 inh-1; purified APE1, fluorogenic abasic-site DNA cleavage; Potency, µM (top dose mostly 57.1 µM), for inactives: at the highest dose activity change, negative = inhibition, usual class: inhibitors; actives 44% (n = 750); AID 2572, 2010; also: nearly all actives have a fitted effect of over 30% in size
APE1 FP: qHTS FP-Based Assay for Inhibitors of the Human Apurinic/apyrimidinic Endonuclease 1 (APE1); shares compounds with APE1 inh-1; APE1 binding to TAMRA-labelled double-stranded DNA, fluorescence polarization displacement; Potency, µM (series often up to 28.5 µM), for inactives: at the top dose activity, negative = inhibition, hits mostly inhibitors; actives 7% (n = 480)
BLM inh-2: qHTS Confirmation Assay for Inhibitors of Bloom's syndrome helicase (BLM). Potency, µM, inactives show max response, negative = inhibition, most hits filed as inhibitors. shares compounds with BLM inh-1. AID 2585, 2010. BLM DNA unwinding, fluorescence quenching, biochemical. actives 40% (n = 220);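 also: strand separation dequenches TAMRA so unwinding raises red fluorescence; series mostly up to about 69 µM; nearly all actives have a fitted effect of over 45% in size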
RECQ1 inh conf: Confirmation qHTS Assay for Inhibitors of RecQ-Like Dna Helicase 1 (RECQ1); actives 28% (n = 610); shares compounds with RECQ1 inh-1; RECQ1 helicase DNA unwinding, fluorescence; Potency, µM (highest dose often 229 µM), for the others: top-dose activity change, negative = inhibition, actives largely listed as inhibitors; also: nearly all actives have a fitted effect of over 45% in size
RECQ1 inh-2: Confirmation qHTS Assay for Inhibitors of RecQ-Like Dna Helicase 1 (RECQ1) - Round 2 Cherry Picks | Potency, µM (top dose mostly 119 µM), without a hit: top-dose activity, negative = inhibition, hits mostly inhibitors | shares compounds with RECQ1 inh-1 | recombinant RECQ1 DNA unwinding, red fluorescence | actives 15% (n = 1,100) | AID 504841, 2011; also: nearly all actives have a fitted effect of over 50% in size
Numbers without * were called inactive; i = inactive; ? = inconclusive; . = no result shown; [ ] = another dose, or the depositor's remark. Unless noted, calls follow the shape of the dose curve; as a rule, active = well fitted curve in the direction sought with a large enough effect; inconclusive = small, poorly fitted or top-dose-only effect, or another doubt; inactive = no such curve, though single readings can be large; an effect the other way counts as inactive or inconclusive. Unless noted, % is scaled to controls: 0 for no effect and ±100 for the full control effect; potency is read from the fitted curve at half-maximal effect.

SMILES | BLM inh-1 | APE1 inh-1 | PKM2 activator | KDM4E inh | RECQ1 inh-1 | DNA dye displace | Endo IV inh | APE1 inh-2 | APE1 FP | BLM inh-2 | RECQ1 inh-2 | others
COC[C@H]1OC(=O)c2coc3c2[C@@]1(C)C1=C(C3=O)[C@@H]2CCC(=O)[C@@]2(C)C[C@H]1OC(C)=O | . | -10% | . | . | 35µM* | . | . | . | . | . | 5%
NC(=O)c1ccc(N=Cc2c(O)n(Cc3ccco3)c(=O)[nH]c2=O)cc1 | ? | 32µM* | ? | ? | ? | ? | -10% | 40µM* | -8% | . | ?
O=c1[nH]c(=S)n(Cc2ccco2)c(O)c1C=NCc1cccs1 | 6% | ? | -1% | -2% | ? | -9% | 11% | -11%[24.4 µM] | -4% | . | -26%
COc1cccc(CNC(=O)CSc2ccc(-c3ccco3)nn2)c1 | -20% | ? | 1% | ? | ? | . | . | . | . | . | -14%
CC(c1ccccc1)n1cncc1C(=O)O (stereo unspecified) | -6% | ? | 2% | -2% | -24% | . | . | -38% | . | . | .
O=[N+]([O-])C(Br)Br | . | 2% | . | . | -2% | . | . | . | . | . | .
Nc1ccc(Cl)cc1C(=O)c1ccccc1Cl | -9% | -3% | 4% | 3% | 25µM* | . | . | . | . | . | -20%
